Test results: the supplement of paper PMC10849652
Of roughly 7,900 targets only a part is listed; those with a hit were picked by preference. About 0.6% of all pairs of compound and target were hits. Unmarked numbers belong to inactive results.

Experiments:
Assay in all cases: log2 fold change, soluble protein after heating vs DMSO (PISA); higher = thermal stabilisation; K562 cells, 10 uM, 30 min; active = over 0.2 and 3.5 SD of the protein, either way, in both replicates (recomputed)
[1] = compound: COC1=CC=C(C=C1)CN2C=CC3=C2C=C(C=C3)C(=O)NO
Method in brief: (§1)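 Soluble protein was defined as the supernatant after 21,000xg for 90 min. It came from K562 cells at 2×10^6 cells/mL given 10 μM compound for 30 min, heated in aliquots for 3 min across 48°C-58°C, pooled, and extracted in PBS with 0.5% NP-40 at 4°C, and was quantified by TMTpro 16plex LC-MS/MS with equalised channel sums. Thermal stability against control samples, from duplicates, is reported as log2 fold change.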

filanesib = compound: CON(C)C(=O)N1N=C(c2cc(F)ccc2F)S[C@@]1(CCCN)c1ccccc1 [filanesib]
Method in brief: as §1

zotarolimus = compound: CO[C@H]1C[C@@H]2CC[C@@H](C)[C@@](O)(O2)C(=O)C(=O)N2CCCC[C@H]2C(=O)O[C@H]([C@H](C)C[C@@H]2CC[C@H](n3cnnn3)[C@H](OC)C2)CC(=O)[C@H](C)/C=C(\C)[C@@H](O)[C@@H](OC)C(=O)[C@H](C)C[C@H](C)/C=C/C=C/C=C/1C [zotarolimus]
Method in brief: as §1

idasanutlin = compound: COc1cc(C(=O)O)ccc1NC(=O)[C@@H]1N[C@@H](CC(C)(C)C)[C@](C#N)(c2ccc(Cl)cc2F)[C@H]1c1cccc(Cl)c1F [idasanutlin]
Method in brief: as §1

alisertib = compound: COc1cc(Nc2ncc3c(n2)-c2ccc(Cl)cc2C(c2c(F)cccc2OC)=NC3)ccc1C(=O)O [alisertib]
Method in brief: as §1

[2] = compound: COc1cc2nc(-c3cc(F)ccc3O)nc(N[C@@H]3CNC[C@H]3C(C)(C)O)c2cc1OC
Method in brief: as §1

gefitinib = compound: COc1cc2ncnc(Nc3ccc(F)c(Cl)c3)c2cc1OCCCN1CCOCC1 [gefitinib]
Method in brief: as §1

[3] = compound: COc1cccc2cc(-c3nc([C@H]4CC[C@H](C(=O)O)CC4)n4ncnc(N)c34)[nH]c12
Method in brief: as §1

lapatinib = compound: CS(=O)(=O)CCNCc1ccc(-c2ccc3ncnc(Nc4ccc(OCc5cccc(F)c5)c(Cl)c4)c3c2)o1 [lapatinib]
Method in brief: as §1

pictilisib = compound: CS(=O)(=O)N1CCN(Cc2cc3nc(-c4cccc5[nH]ncc45)nc(N4CCOCC4)c3s2)CC1 [pictilisib]
Method in brief: as §1

[4] = compound: CS(=O)(=O)c1ccc(-c2cnc(N)c(C(=O)Nc3ccccc3)n2)cc1
Method in brief: as §1

crizotinib = compound: C[C@@H](Oc1cc(-c2cnn(C3CCNCC3)c2)cnc1N)c1c(Cl)ccc(F)c1Cl [crizotinib]
Method in brief: as §1

[5] = compound: C[C@@H]1COCCN1C2=NC(=NC(=C2)C3(CC3)S(=O)(=O)C)C4=C5C=CNC5=CC=C4
Method in brief: as §1

[6] = compound: C[C@H](C1=CC=C(C=C1)C(=O)NC2=C3C=CNC3=NC=C2)N
Method in brief: as §1

duvelisib = compound: C[C@H](Nc1ncnc2nc[nH]c12)c1cc2cccc(Cl)c2c(=O)n1-c1ccccc1 [duvelisib]
Method in brief: as §1

gandotinib = compound: Cc1cc(Nc2cc(CN3CCOCC3)c3nc(C)c(Cc4ccc(Cl)cc4F)n3n2)n[nH]1 [gandotinib]
Method in brief: as §1

tozasertib = compound: Cc1cc(Nc2cc(N3CCN(C)CC3)nc(Sc3ccc(NC(=O)C4CC4)cc3)n2)n[nH]1 [tozasertib]
Method in brief: as §1

[7] = compound: Cc1cc(SCc2sc(-c3ccc(C(F)(F)F)cc3)nc2C)ccc1OCC(=O)O
Method in brief: as §1

doramapimod = compound: Cc1ccc(-n2nc(C(C)(C)C)cc2NC(=O)Nc2ccc(OCCN3CCOCC3)c3ccccc23)cc1 [doramapimod]
Method in brief: as §1

ispinesib = compound: Cc1ccc(C(=O)N(CCCN)[C@@H](c2nc3cc(Cl)ccc3c(=O)n2Cc2ccccc2)C(C)C)cc1 [ispinesib]
Method in brief: as §1

UniProt Q9UHB9, sequence (Q9UHB9 whole entry, looked up): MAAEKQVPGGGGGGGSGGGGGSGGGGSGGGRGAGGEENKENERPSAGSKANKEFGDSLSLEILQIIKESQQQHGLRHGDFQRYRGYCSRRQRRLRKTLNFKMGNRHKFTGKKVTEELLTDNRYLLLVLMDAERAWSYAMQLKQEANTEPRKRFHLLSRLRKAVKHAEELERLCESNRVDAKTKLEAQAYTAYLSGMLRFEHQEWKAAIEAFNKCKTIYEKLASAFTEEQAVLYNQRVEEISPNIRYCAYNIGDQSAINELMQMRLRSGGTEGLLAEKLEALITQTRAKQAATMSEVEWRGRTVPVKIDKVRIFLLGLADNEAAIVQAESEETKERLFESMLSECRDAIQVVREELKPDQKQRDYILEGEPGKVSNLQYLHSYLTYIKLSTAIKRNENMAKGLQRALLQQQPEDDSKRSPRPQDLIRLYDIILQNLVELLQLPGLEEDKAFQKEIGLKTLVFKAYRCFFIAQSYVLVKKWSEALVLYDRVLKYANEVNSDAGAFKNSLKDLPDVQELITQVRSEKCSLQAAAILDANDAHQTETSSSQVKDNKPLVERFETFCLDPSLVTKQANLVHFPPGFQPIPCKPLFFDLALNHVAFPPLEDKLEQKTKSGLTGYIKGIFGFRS
UniProt Q99805, sequence (Q99805 whole entry, looked up): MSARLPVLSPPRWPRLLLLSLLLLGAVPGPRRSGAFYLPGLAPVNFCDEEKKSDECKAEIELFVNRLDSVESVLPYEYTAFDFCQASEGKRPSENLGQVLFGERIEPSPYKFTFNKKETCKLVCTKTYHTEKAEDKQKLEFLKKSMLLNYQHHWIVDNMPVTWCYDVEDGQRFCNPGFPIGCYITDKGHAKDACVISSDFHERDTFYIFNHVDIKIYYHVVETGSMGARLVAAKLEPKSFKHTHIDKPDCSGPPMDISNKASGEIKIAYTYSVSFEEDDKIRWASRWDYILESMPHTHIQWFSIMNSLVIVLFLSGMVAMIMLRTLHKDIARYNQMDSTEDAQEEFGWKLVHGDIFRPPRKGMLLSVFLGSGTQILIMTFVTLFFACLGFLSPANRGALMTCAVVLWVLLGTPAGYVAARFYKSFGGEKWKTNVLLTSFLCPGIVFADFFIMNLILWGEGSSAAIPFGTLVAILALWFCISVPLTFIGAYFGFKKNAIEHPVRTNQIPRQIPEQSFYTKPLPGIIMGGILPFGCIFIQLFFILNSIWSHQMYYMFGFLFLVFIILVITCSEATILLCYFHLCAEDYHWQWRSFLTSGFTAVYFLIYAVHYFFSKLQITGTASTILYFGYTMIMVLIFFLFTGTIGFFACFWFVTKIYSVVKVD
UniProt O95772, sequence (O95772 whole entry, looked up): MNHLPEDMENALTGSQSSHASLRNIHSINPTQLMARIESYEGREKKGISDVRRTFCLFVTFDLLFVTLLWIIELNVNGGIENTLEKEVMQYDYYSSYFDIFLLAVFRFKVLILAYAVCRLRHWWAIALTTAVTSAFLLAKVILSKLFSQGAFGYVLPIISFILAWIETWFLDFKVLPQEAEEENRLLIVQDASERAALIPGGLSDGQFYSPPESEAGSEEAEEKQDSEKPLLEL
UniProt Q9BUA3, sequence (Q9BUA3 whole entry, looked up): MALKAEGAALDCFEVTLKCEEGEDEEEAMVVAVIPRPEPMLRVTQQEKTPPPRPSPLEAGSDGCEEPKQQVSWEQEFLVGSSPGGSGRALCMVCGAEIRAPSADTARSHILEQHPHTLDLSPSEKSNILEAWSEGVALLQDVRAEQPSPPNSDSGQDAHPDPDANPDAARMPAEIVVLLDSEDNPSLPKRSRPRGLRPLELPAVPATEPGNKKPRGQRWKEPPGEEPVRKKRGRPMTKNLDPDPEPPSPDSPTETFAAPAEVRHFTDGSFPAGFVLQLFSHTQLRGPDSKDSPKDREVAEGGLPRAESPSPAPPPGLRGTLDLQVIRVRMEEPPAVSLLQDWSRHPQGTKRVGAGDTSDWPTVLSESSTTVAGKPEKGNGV
UniProt P51687, sequence (P51687 whole entry, looked up): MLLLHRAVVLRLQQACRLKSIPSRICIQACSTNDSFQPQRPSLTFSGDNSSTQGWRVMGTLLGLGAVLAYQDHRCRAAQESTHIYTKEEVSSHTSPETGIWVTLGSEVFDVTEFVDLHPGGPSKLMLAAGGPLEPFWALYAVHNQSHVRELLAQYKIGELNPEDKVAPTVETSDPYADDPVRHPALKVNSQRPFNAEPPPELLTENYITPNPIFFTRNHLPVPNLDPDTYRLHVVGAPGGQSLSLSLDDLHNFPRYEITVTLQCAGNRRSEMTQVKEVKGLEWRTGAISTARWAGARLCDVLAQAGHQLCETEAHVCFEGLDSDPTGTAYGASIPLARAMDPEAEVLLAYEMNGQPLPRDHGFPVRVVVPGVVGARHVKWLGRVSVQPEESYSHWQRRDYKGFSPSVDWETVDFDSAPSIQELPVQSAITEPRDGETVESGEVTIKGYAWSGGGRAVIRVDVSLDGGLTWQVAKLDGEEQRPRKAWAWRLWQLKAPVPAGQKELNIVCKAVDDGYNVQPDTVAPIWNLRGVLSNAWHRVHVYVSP
UniProt Q8TCT7, sequence (Q8TCT7 whole entry, looked up): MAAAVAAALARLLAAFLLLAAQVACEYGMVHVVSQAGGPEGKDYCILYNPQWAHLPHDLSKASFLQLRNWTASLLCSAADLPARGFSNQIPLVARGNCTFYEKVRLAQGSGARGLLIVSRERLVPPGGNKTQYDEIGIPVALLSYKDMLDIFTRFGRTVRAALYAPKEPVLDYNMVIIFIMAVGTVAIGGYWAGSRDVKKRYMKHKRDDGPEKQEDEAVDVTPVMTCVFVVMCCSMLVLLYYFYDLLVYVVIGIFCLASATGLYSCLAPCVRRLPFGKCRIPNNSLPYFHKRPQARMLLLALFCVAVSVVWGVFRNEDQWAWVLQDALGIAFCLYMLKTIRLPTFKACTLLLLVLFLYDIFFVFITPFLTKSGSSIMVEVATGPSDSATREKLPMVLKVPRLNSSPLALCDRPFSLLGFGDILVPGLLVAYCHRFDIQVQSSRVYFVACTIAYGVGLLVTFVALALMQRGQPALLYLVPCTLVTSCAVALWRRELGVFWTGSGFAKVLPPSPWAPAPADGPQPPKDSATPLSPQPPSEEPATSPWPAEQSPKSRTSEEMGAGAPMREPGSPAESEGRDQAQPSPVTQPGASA
UniProt A6NHR9, sequence (A6NHR9 whole entry, looked up): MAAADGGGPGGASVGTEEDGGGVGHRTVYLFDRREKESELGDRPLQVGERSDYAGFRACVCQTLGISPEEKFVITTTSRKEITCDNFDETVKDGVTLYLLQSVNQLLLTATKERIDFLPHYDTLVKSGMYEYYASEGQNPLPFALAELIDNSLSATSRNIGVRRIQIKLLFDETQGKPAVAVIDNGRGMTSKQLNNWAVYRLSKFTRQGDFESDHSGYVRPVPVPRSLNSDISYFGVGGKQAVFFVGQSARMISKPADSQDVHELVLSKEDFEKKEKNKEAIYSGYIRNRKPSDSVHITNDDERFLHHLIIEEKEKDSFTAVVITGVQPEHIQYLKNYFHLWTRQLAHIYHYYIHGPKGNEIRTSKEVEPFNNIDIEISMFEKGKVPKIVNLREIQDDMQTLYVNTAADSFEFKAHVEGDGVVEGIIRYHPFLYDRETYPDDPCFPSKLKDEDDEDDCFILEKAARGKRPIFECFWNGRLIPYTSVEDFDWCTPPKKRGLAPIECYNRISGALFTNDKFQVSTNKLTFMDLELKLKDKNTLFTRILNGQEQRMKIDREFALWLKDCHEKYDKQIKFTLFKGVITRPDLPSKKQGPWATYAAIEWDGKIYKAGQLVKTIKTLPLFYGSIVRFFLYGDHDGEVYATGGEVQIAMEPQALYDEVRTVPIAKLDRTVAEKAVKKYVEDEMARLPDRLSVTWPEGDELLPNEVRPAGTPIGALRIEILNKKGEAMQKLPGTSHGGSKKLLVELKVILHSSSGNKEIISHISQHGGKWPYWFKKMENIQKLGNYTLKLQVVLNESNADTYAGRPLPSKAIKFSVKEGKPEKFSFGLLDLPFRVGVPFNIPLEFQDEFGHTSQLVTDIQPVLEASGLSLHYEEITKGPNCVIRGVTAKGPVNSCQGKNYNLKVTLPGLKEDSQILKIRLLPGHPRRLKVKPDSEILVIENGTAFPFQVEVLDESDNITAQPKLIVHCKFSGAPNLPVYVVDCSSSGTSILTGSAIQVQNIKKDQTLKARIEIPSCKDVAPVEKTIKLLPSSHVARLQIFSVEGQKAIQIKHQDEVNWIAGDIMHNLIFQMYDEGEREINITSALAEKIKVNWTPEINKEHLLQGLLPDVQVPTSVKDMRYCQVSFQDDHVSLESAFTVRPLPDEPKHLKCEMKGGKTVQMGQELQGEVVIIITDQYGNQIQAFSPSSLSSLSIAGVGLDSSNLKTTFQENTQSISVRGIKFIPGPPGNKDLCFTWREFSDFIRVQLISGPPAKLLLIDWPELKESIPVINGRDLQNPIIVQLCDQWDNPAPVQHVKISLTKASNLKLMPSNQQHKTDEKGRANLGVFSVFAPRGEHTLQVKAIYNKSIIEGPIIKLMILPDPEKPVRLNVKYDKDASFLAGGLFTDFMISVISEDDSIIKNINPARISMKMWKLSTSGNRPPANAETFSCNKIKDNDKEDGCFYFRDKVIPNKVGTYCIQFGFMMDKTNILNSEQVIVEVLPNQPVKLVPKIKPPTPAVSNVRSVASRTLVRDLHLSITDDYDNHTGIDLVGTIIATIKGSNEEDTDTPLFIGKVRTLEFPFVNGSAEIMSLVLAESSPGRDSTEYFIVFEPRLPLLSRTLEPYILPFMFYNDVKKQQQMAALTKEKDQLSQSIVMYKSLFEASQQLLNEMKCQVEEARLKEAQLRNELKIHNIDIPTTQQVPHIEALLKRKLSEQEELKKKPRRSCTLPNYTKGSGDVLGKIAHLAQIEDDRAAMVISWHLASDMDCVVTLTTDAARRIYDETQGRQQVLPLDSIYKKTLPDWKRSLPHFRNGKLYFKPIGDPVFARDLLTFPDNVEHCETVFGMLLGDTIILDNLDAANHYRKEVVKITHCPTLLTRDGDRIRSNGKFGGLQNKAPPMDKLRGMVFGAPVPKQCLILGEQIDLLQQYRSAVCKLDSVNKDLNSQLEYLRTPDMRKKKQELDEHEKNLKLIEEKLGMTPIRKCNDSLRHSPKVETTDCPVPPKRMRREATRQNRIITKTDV

Row | Target | log2 fold change [1] | log2 fold change (filanesib) | log2 fold change (zotarolimus) | log2 fold change (idasanutlin) | log2 fold change (alisertib) | log2 fold change [2] | log2 fold change (gefitinib) | log2 fold change [3] | log2 fold change (lapatinib) | log2 fold change (pictilisib) | log2 fold change [4] | log2 fold change (crizotinib) | log2 fold change [5] | log2 fold change [6] | log2 fold change (duvelisib) | log2 fold change (gandotinib) | log2 fold change (tozasertib) | log2 fold change [7] | log2 fold change (doramapimod) | log2 fold change (ispinesib)
1 | TJP1 (UniProt Q07157) | 0.02 | 0.035 | 0.03 | 0.001 | -0.059 | 0.005 | 0.038 | 0.055 | -0.006 | 0.017 | 0.004 | -0.016 | 0.044 | -0.06 | 0.076 | -0.124 | 0.064 | 0.061 | -0.01 | 0.026
2 | SPINDOC (UniProt Q9BUA3) | 0.165 | 0.221 | -0.02 | 0.008 | -0.113 | 0.145 | 0.073 | 0.017 | -0.045 | -0.117 | 0.09 | 0.104 | -0.059 | -0.074 | -0.296 | -0.001 | 0.14 | 0.053 | 0.097 | -0.008
3 | SRP68 (UniProt Q9UHB9) | 0.024 | 0.066 | 0.043 | -0.036 | -0.029 | 0.016 | 0.008 | -0.126 | -0.011 | -0.054 | 0.004 | -0.134 | -0.02 | 0.15 | -0.017 | -0.064 | 0.054 | 0.112 | 0.029 | -0.209
4 | SMAP (UniProt O00193) | -0.046 | -0.154 | -0.018 | 0.005 | -0.01 | 0.02 | 0.033 | 0.051 | -0.013 | -0.016 | 0.004 | -0.06 | -0.01 | -0.082 | 0.017 | -0.032 | 0 | -0.03 | 0.023 | -0.015
5 | TANK (UniProt Q92844) | 0.017 | 0.03 | -0.024 | 0.02 | -0.028 | 0.097 | -0.032 | 0.048 | -0.015 | 0.027 | -0.032 | 0.287 | -0.021 | 0.069 | 0.038 | 0.135 | 0.112 | 0.091 | -0.015 | -0.064
6 | SNX1 (UniProt Q13596) | -0.021 | -0.182 | 0.042 | -0.013 | -0.003 | -0.063 | -0.165 | 0 | -0.027 | -0.205 | -0.134 | -0.247 | 0.028 | -0.025 | -0.214 | -0.319 (active) | -0.054 | 0.049 | -0.009 | -0.252
7 | SLC7A6OS (UniProt Q96CW6) | -0.085 | 0.006 | 0.046 | -0.034 | -0.073 | -0.072 | 0.007 | -0.037 | 0.038 | 0.019 | 0.047 | -0.04 | 0.004 | -0.133 | 0.047 | -0.081 | 0.028 | -0.049 | 0.214 | 0.077
8 | TM9SF2 (UniProt Q99805) | -0.06 | -0.073 | 0.043 | -0.103 | -0.01 | -0.061 | 0.009 | 0.007 | 0.011 | 0.085 | 0.056 | -0.754 (active) | -0.017 | -0.049 | 0.064 | 0.008 | 0.028 | 0 | 0.007 | -0.089
9 | SMCHD1 (UniProt A6NHR9) | 0.043 | 0.008 | 0.123 | 0.062 | -0.005 | -0.179 | -0.078 | -0.096 | 0.002 | 0.035 | -0.019 | -0.065 | -0.041 | -0.104 | 0 | 0.064 | 0.007 | 0.104 | 0.059 | -0.149
10 | SRPRA (UniProt P08240) | 0.008 | -0.022 | -0.005 | -0.107 | -0.005 | 0.122 | -0.032 | -0.002 | 0.013 | -0.012 | 0.066 | 0.036 | 0.061 | 0.01 | 0.036 | -0.042 | -0.009 | 0.063 | -0.044 | 0.045
11 | SUOX (UniProt P51687) | -0.321 | -0.014 | 0.02 | 0.013 | -0.014 | 0.088 | 0.007 | 0.022 | -0.088 | 0.158 | 0.016 | 0.076 | 0.098 | 0.001 | -0.026 | 0.063 | 0.003 | -0.075 | -0.338 | -0.034
12 | TIAL1 isoform 2 (UniProt Q01085) | 0.033 | 0.037 | -0.016 | 0.026 | -0.064 | 0.076 | -0.007 | 0.02 | 0.029 | 0.01 | 0.008 | -0.039 | 0.023 | -0.014 | 0.006 | -0.048 | -0.023 | 0.046 | -0.054 | 0.01
13 | SPPL2B (UniProt Q8TCT7) | 0.025 | -0.223 | -0.016 | -0.01 | -0.113 | -0.05 | -0.061 | 0.084 | -0.002 | 0.292 (active) | 0.049 | -0.011 | -0.072 | 0.006 | 0.031 | -0.004 | -0.032 | -0.022 | 0.01 | -0.026
14 | TLK1 (UniProt Q9UKI8) | -0.011 | -0.021 | 0.019 | -0.009 | -0.023 | -0.029 | 0.006 | 0.064 | -0.018 | -0.04 | -0.058 | -0.008 | 0.101 | -0.028 | 0.019 | 0.145 | -0.004 | 0.028 | -0.023 | 0.026
15 | STARD3NL (UniProt O95772) | -0.005 | -0.082 | -0.054 | -0.19 | -0.056 | 0.095 | 0.048 | 0.075 | -0.048 | 0.024 | -0.011 | -0.448 (active) | 0.055 | -0.067 | 0.111 | -0.14 | 0.03 | -0.058 | 0.063 | -0.256
16 | SNX11 (UniProt Q9Y5W9) | 0.025 | -0.128 | 0.043 | -0.008 | -0.062 | -0.15 | -0.05 | 0.038 | 0.014 | -0.173 | -0.062 | -0.76 (active) | -0.021 | 0.012 | -0.486 (active) | -0.378 | -0.001 | 0.14 | -0.017 | -0.536 (active)
